For 18 molecules, outcome results are on record in PubChem BioAssay (NCATS).

Inconclusive results are not listed. The source made the active and inactive calls. Calls come from the whole dose curve; as a rule, active = well fitted inhibition curve with a large enough effect; inconclusive = small, poorly fitted or top-dose-only effect; inactive = flat fitted curve, though single readings scatter.

The test system of this assay is CP201. In words: qHTS profiling for inhibitors of Plasmodium falciparum proliferation (AID 504749). Note: nearly all actives have a fitted effect of over 60% in size. To be noted: P. falciparum in erythrocytes, SYBR Green DNA, 72 h; series mostly up to 28.7 µM. An outline of the steps: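 Quantitative HTS: compounds pinned into medium, infected erythrocytes added (0.3% parasitemia, 2.5% hematocrit), 72 h culture at 37 C under 5% CO2. Saponin/Triton lysis with SYBR Green I, overnight RT, then fluorescence read.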
`C[C@]12CCC(=O)C(O)=C1CC[C@@H]1[C@H]3CCC(=O)[C@@]3(C)CC[C@@H]12`: the result was inactive.

For the molecule `CC(C)NC(C)Cc1ccc(I)cc1` (stereo not drawn), the call was inactive.

Consider `CCCCc1ccc(C(=O)O)nc1`, for which the molecule was called inactive.

`CC(=O)OCC1=C(C(=O)O)N2C(=O)[C@@H](N)[C@@H]2SC1`: the outcome was inactive.

Regarding `NC(=O)CN1CC(O)CC1=O` (stereo not drawn), the call was inactive.

For `CCCN1CCC[C@H](c2cccc(O)c2)C1`, the result was inactive.

On to `COC(=O)c1cncn1C(C)c1ccccc1` (stereo not drawn), for which the result was inactive.

For `O=C(O)C(Cl)Cl`, the outcome was inactive.

For `C=CCN1CC[C@]23CCCCC2[C@H]1Cc1ccc(O)cc13` (stereo partly drawn), the outcome was inactive.

On to `c1ccc(C2(c3ccccc3)CC2C2=NCCN2)cc1` (stereo not drawn), for which the result was inactive.

For the molecule `Cc1ccc(Cl)c(O)c1`, the molecule was classed as inactive.

`CN1C2CCC1CC(OC(=O)c1cc(Cl)cc(Cl)c1)C2` (stereo not drawn): the molecule was classed as inactive.

`C1CCC(NC2CCCCC2)CC1`: the outcome was inactive.

On to `Cc1cc(O)ccc1Cl`, for which the call was inactive.

For the molecule `CCCCCCCCCC(CC)c1ccc(S(=O)(=O)O)cc1` (stereo not drawn), the call was inactive.

Consider `CC[N+]1(CCOC(=O)C(O)(c2ccccc2)c2ccccc2)CCCCC1`, for which the call was inactive.

With `O=C(O)COc1ccccc1`, the result was inactive.

On to `CN[C@@H]1C[C@@H](c2ccc(Cl)c(Cl)c2)c2ccccc21`, for which the molecule was classed as inactive.
